“And” between values parts separate entries of the source, which are not always exact repeats. Equal values may be shown once. The panel holds about 83,000 compounds, 20% with a hit somewhere; the sample as a whole holds those more often.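 Treatment: one concentration, 48 hours, 96-well format. Scoring: percent growth, with anything below 10 considered active.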 The source made the active and inactive calls.

This is an account of results in PubChem BioAssay (NCI).

This test relates to MDA-MB-468 breast. The experiment in a line: NCI-60 one-dose screen, 48 h (100 = growth as untreated, 0 = no growth, -100 = all killed). Conditions: 10 µM unless noted.
`COc1ccc2nc3c(cc2c1)C(=O)CC(C(F)(F)F)C3` (stereo not given): the growth is 35.6% (inactive).

Regarding `O=C(N/N=C/c1ccc(Cl)s1)c1[nH]c2ccc(Br)cc2c1-c1ccccc1`, the growth is 2.96% (active).

Take `CCCCCCOc1ccc(/C=N/NC(N)=S)cc1`: the growth is 66.9% (inactive).

In the case of `CCN(CC)c1ccc(/C=N/NC(=O)C[N+](C)(C)C)cc1`, the growth is 112% (inactive). For `COc1cc2nc(Nc3cccc(F)c3)nc(Nc3cc(C)[nH]n3)c2cc1OC`, the growth was -76.6% [20 µM] (active). The same measure for `Cc1ccc(S(=O)(=O)/C(=C\c2ccc(Cl)cc2)C(=O)c2ccccc2)cc1`: 105% (inactive); for `COc1ccc(-c2c(-c3cc4c(c(OC)c3OC)OCO4)noc2N)cc1`: -6.43% (active); for `Nc1nc2c([nH]1)c1[nH]c3ccccc3c1c1[nH]c3ccccc3c21`: -57.2% (active).

As for `COc1nc2c(c(=O)n1C)N=C1c3ccccc3C(=O)C1C(c1ccccc1)N2` (stereo not given), the growth is 82.5% (inactive). The same measure for `O=C(Nc1ccc(Br)cc1)c1cc(Br)ccc1O`: -18.1% (active) and 15% (inactive). For `COc1ccc(Nc2nc(N)nc3c(=O)[nH]ccc23)cc1` the value was 118% (inactive); for `Oc1ccc(OCCOc2ccc(O)cc2)cc1`, 94.6% (inactive); for `C#C[C@]1(O)CC[C@H]2[C@@H]3CC=C4c5sc(Nc6ccc(C)cn6)nc5CC[C@]4(C)[C@H]3CC[C@@]21C`, -23.1% (active). For `CCC(=O)N1C/C(=C/c2ccc(OC)cc2)C(=O)/C(=C/c2ccc(OC)cc2)C1` the value was -25.6% (active); for `O=S(=O)(NCCNc1nccc(-c2c(-c3cccc(O)c3)nc3occn23)n1)c1cccc(F)c1`, 97% (inactive); for `COc1cccc2c1c1nc3cc(C)c(C)cc3nc1n2CCN(C)C`, -8.02% (active). As to `O=Cc1ncc(-c2ccc(C(F)(F)F)cc2)c(NC2CCCCCC2)n1`, the growth was 2.41% [100 µM] (active). For the compound `C/C(CC(=O)NNc1ccc([N+](=O)[O-])cc1)=N\Nc1ccc([N+](=O)[O-])cc1`, the growth was 97.7% (inactive). With `COC(=O)C(C(=O)OC)C(Br)C(Br)C(Br)c1ccccc1` (stereo not given), the growth was 36.7% (inactive). The same measure for `CCOC(=O)/C(O)=C(\C=N\C(=S)Nc1ccc(Cl)c(Cl)c1)C(=O)OCC`: 102% (inactive); for `Cn1cc(-c2csc(-c3cn(C)c4ncccc34)n2)c2cc(F)cnc21`: -10.1% (active). For `COc1ccc(-c2nc3cc(C(=O)NCc4ccccc4)ccc3n2C2CCCCC2)cc1` the value was 98.4% (inactive). The same measure for `COc1ccc(/C=N/NC(=O)c2cnn3c2NC(c2ccccc2)C3)cc1OC1CCCC1` (stereo not given): 91.1% (inactive); for `CC(Oc1ccc(Cl)cc1)c1ccccc1` (stereo not given): 99.9% (inactive); for `COc1ccc(Nc2ncc(Br)c(NCCCNC(=O)C3CCCC3)n2)cc1`: 54.5% (inactive). `N#CSc1c[nH]c2cccc(/C=C/C(=O)/C=C(O)/C=C/c3cccc4[nH]cc(SC#N)c34)c12`: the growth is -55.8% (active). The same measure for `O=C(Nc1ccncc1)C(=O)c1cn(S(=O)(=O)c2ccc(Br)cc2)c2ccccc12`: 6.9% (active). The same measure for `Cc1cn(C2CC(F)C(CO)O2)c(=O)[nH]c1=O` (stereo not given): 90.7% (inactive).

On to `COc1cc(/C=C/C(=O)c2c(C)oc3nc[nH]c(=O)c23)ccc1O`, for which the growth was 113% (inactive).

Take `CC(C)Cc1ccc([C@H](C)C(=O)O)cc1`: the growth was 113% (inactive). For `C[C@]1(CO)C[C@@H](O)C[C@]2(C)[C@@H]1CC[C@@]13C[C@@H]4[C@@H](C[C@H]12)[C@]4(C)C3` the value was 113% (inactive); for `CCSCC1CC(O)(c2ccccc2)CC(c2ccc(F)cc2)O1` (stereo not given), 8.89% (active). `COc1cc(CNC(=O)Cc2ccccc2[N+](=O)[O-])ccc1OCC(=O)NO`: the growth is 98.7% (inactive).

Consider `N#Cc1c(N)nc(NCCO)nc1-c1ccc(F)cc1`, for which the growth was 102% (inactive).

On to `S=C1NC2(c3ccccc3)CCC(=S)N2c2ccccc21` (stereo not given), for which the growth was 112% (inactive).

Regarding `CC/C=C\C[C@H](O)C/C=C1/C(=O)C=C[C@@H]1C/C=C\CCCC(=O)OC(C)C`, the growth is -17% (active). The same measure for `O=Cc1cc2ccccc2nc1Oc1ccc(C(F)(F)F)cc1`: 90.7% (inactive); for `CC(=O)c1cc(C(=O)c2ccc3c(c2)Sc2ccccc2N3)n2ccccc12`: 3.96% (active). The same measure for `O=C(CCc1nnc(Cn2cncn2)o1)c1nc2ccccc2[nH]1`: 104% (inactive); for `COc1cnc2c(c1)C(=O)c1c-2n(CCCN2CCN(CCO)CC2)c(=O)c2cc([N+](=O)[O-])ccc12`: 76.6% (inactive).
